This is a sample that favours compounds with a hit; in the whole collection about 13% have one here.
HCV inhibitor – qHTS Assay for Inhibitors of Hepatitis C Virus (HCV); 3.4% of 340,000 active; AID 651820, 2012; Huh7.5.1 HCVcc-Cre infection, luciferase reporter, 44 h; Potency, µM (doses to about 41.8 µM), actives largely listed as inhibitors
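A cell-based infection assay in which seeded cells (1,000 per well) receive test compound after 4 h, are inoculated with HCVcc-Cre at approximately 0.5 moi, and are incubated 44 h before luminescence detection.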
HCMV inh – qHTS Assay for inhibitors of the human cytomegalovirus (HCMV); activity change, negative = inhibition, % at 57.5 µM; HFF cells, HCMV-luciferase reporter, 72 h; active compounds read low; 4.5% of 410,000 active; in the data active = activity change below about -60%; inconclusive = no clear call, values can overlap the other calls; inactive = above about -39%
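Two-dose cell screen: HFF monolayers treated with compounds and infected with luciferase-expressing HCMV at 1 PFU/cell, 72 h at 37C, then lysed for luciferase measurement.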
Pf growth 96h – Primary qHTS for delayed death inhibitors of the malarial parasite plastid, 96 hour incubation; AID 504834, 2011; P. falciparum luciferase reporter growth, 96 h; Potency, µM (series often up to 28.7 µM), usual class: inhibitors; 6.9% of 320,000 active
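Two-generation exposure (96 h) targets delayed-death phenotype. Reporter parasites carrying integrated firefly luciferase, in red cells at 2% hematocrit and 0.05% parasitemia final, kept at 37 C, 5% CO2; luminescence loss indicates inhibition.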
Pf growth 48h – Primary qHTS for delayed death inhibitors of the malarial parasite plastid, 48 hour incubation. P. falciparum luciferase growth in erythrocytes, 48 h. Potency, µM (top dose mostly 28.7 µM), hits mostly inhibitors. 5.9% of 310,000 active. AID 504832, 2011
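In quantitative HTS format, infected erythrocytes bearing luciferase-reporter parasites were treated for a single generation at 37 C. Luminescence after adding detection reagent served as the growth measure.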
A number is an active result; - = inactive; ? = inconclusive; . = no result given; [ ] = another dose, or the depositor's remark. Unless noted, calls come from the whole dose curve; as a rule, active = well fitted inhibition curve with a large enough effect; inconclusive = small, poorly fitted or top-dose-only effect, or another doubt; inactive = no such curve, though single readings can be large or run the other way.

SMILES	HCV inhibitor	HCMV inh	Pf growth 96h	Pf growth 48h
CCN1C(=O)/C(=C/C=C2\N(CC)c3cc(S(=O)(=O)N(C)C)ccc3N2c2ccccc2)SC1=S	?	?	13µM	?
Cc1ccc(NC(=O)c2cc(NC(=O)c3ccco3)ccc2N2CCCCC2)cc1	?	-63.7	-	6.57µM
COc1cccc(CN2CCN(C(=O)c3cc(-c4cccnc4)nc4ccc(C)cc34)CC2)c1	-	-	?	9.28µM
CCCCCOc1ccc(C(=O)OC(C)C(=O)NCc2ccco2)cc1 (centres undefined)	?	-	13.1µM	?
COc1ccc(N(C)C(=O)Cn2cc(S(=O)(=O)N3CCN(c4ccccc4F)CC3)c3ccccc3c2=O)c(OC)c1	.	-	.	.
Clc1ncnc2scc(-c3ccccc3)c12	-	-	?	?
NC(=O)OC[C@@H]1[C@H](NC(=O)/C(=N/OCC(=O)O)c2csc(N)n2)C(=O)N1S(=O)(=O)O	.	.	0.43µM	?
Cc1ccc2nc(N)[nH]c(=O)c2c1Sc1ccncc1	.	.	2.13µM	4.78µM
CCN(CC)S(=O)(=O)c1cnccc1N1CCN(c2cccc(Cl)c2)CC1	-	-	2.94µM	3.29µM
COc1cc(OC)c(C(=O)Nc2ccc3ccccc3c2)cc1OC	-	.	-	-
CC1(C)CC(=O)C2=C(C1)OC(N)=C(C#N)C2c1ccccc1[N+](=O)[O-] (centres undefined)	-	-	-	-
Cc1nn(C(=O)c2cccc(F)c2)c(C)c1S(=O)(=O)N1CCOCC1	.	-81	.	.
Cc1cccc(-c2nc(S(=O)(=O)c3ccccc3)c(N3CCN(c4ccccc4)CC3)o2)c1	.	-	.	.
CCOC(=O)CS(=O)(=O)c1ccccc1	-	-	-	2.9µM
COc1ccccc1OCC(=O)Nc1cc(S(=O)(=O)N2CCCCC2)ccc1N1CCCCC1	25.1µM	-	2.08µM	5.22µM
c1coc(CNc2c3c(nc4ncnn24)CCC3)c1	-	-	-	.
C=CCNC(=O)c1ccccc1NS(=O)(=O)c1ccccc1	-	?	9.3µM	-
Cc1ccc(CCNC(=O)Cn2c(-c3cccs3)cc3ccccc32)cc1	.	-	.	.
CC(=O)n1cc([C@@H]2C=C(C(=O)N3CCOCC3)O[C@H](OCCCCO)C2)c2ccccc21	-	-	-	?
COc1ccccc1-c1nc2ccccc2nc1-c1ccccc1	-	-63	-	?
O=C(c1cc(Sc2cccc(Cl)c2)nc2ccccc12)N1CCN(c2ccccn2)CC1	10µM	?	?	?
Fc1ccc(Cn2cccc2C2=NC(c3ccccc3)CO2)cc1 (centres undefined)	-	-	?	-
CCOC(=O)c1ccccc1NC(=O)N(C)CCc1c(C)nn(CC)c1C	.	-	.	.
CCOc1ccccc1NC(=O)c1ccc(CN2CCc3ccccc3C2)cc1	?	-	?	-
CNC(=O)c1cc(C(=O)c2ccccc2Br)c[nH]1	-	-	-	-
SMILES	HCV inhibitor	HCMV inh	Pf growth 96h	Pf growth 48h
Cc1ccccc1Nc1nn2c(=O)c3ccccc3nc2s1	-	-	2.6µM	-
CCc1ccc(C2c3c(-c4ccccc4O)n[nH]c3C(=O)N2Cc2cccnc2)cc1 (centres undefined)	.	-	.	.
Cn1nnnc1Sc1ncnc2scc(-c3ccc(F)cc3)c12	?	-76	?	-
CCOc1ccccc1OCCCC(=O)N1CCN(S(=O)(=O)c2cc(F)ccc2F)CC1	-	-	.	.
CCOC(=O)c1c(C)oc2nc(C)nc(NCc3cccc(OC)c3)c12	.	-	.	.
CCCCOc1ccc(C(=O)NCCc2sc3nc(-c4ccc(OC)cc4)nn3c2C)cc1	.	-	.	.
COC(=O)[C@@]12CCCCN1[C@H](c1ccc(-c3ccc(C(C)=O)cc3)c(OC)c1)[C@@H]1C(=O)N(C)C(=O)[C@@H]12	-	-	?	8.3µM
O=C(Nc1ccc2c(c1)OCO2)C1Cc2c(-c3ccc4c(c3)OCO4)ccnc2O1 (centres undefined)	.	-62	.	.
CCN(CC)CCOCCOc1cc(C)c(Cl)c(C)c1	11µM	-72	-	.
NC(Cc1ccc(O)cc1)C(=O)NN=Cc1ccccc1Cl (centres undefined)	.	-	.	.
COc1ccc(CC2(C)OC(c3ccc([N+](=O)[O-])cc3)=NN2C(C)=O)cc1 (centres undefined)	?	-	9.3µM	9.3µM
NC(=O)c1c(NC(=O)CN2CCOCC2)sc2c1CCC2	-	-	-	-
COc1ccc(-c2[nH]c(-c3cccc(OC)c3)nc2SCC(=O)NCc2ccco2)cc1	11µM	-	?	?
COc1cc2c(cc1OC)-c1cc(=Nc3c(C)cc(C)cc3C)n(C)c(=O)n1CC2	.	.	0.757µM	0.675µM
O=C(CSc1ccc(Cl)cc1)Nc1cc(-c2nc3ncccc3o2)ccc1Cl	-	-	4.7µM	?
CCc1ccc2nc(N3CCC(C(=O)N4CCC5(CC4)OCCO5)CC3)sc2c1	11µM	?	?	-
COCCCNC(=O)CSc1nc(-c2ccc(OC)cc2)[nH]c1-c1ccc(OC)cc1	.	-112	.	.
O=C(NCCN1CCOCC1)c1cc(-c2ccccc2)on1	-	-	.	-
CCC1c2ccc(C)n2CCN1C(=O)Nc1ccccc1C(=O)OC (centres undefined)	-	-	-	5.2µM
Nc1ncnc2c1ncn2[C@@H]1O[C@H](CO)C[C@H]1O	10µM	-	.	.
CCOC(=O)c1c(C)nc2c(c1-c1cc(OC)ccc1OC)C(=O)c1ccccc1-2	?	-	-	-
O=C(/C=C\c1ccco1)Oc1cccc2cccnc12	?	-	-	?
Cc1ccc(-c2n[nH]c3c2C(c2cccs2)N(c2ccc(Cl)cc2)C3=O)cc1 (centres undefined)	.	-105	.	.
NC(=O)c1cc(S(=O)(=O)NCc2cccs2)cs1	-	-	8.3µM	-
COc1cc(NC(=O)CSc2nnc3ccccn23)cc(OC)c1	-	-	?	-
SMILES	HCV inhibitor	HCMV inh	Pf growth 96h	Pf growth 48h
COc1ccc(N2CCN(C(=O)c3cn(Cc4ccccc4)nc3-c3cccnc3)CC2)cc1	-	-	10.4µM	?
CO[C@H]1C[C@@H]2CC[C@@H](C)[C@@](O)(O2)C(=O)C(=O)N2CCCC[C@H]2C(=O)O[C@H]([C@H](C)C[C@@H]2CC[C@@H](OCCO)[C@H](OC)C2)CC(=O)[C@H](C)/C=C(\C)[C@@H](O)[C@@H](OC)C(=O)[C@H](C)C[C@H](C)/C=C/C=C/C=C/1C	.	.	2.1µM	1.5µM
CC(C)(C)[Si](C)(C)OCc1ccc(-c2c3c(cc4ccc(Cl)cc24)CCC3=O)cc1	.	-	.	.
CCCn1c(=O)c2ccccc2n2c(Sc3nnnn3-c3ccccc3)nnc12	-	-	?	.
COc1ccc(NC(=O)CSc2nc(-c3ccccc3)cc(-c3cc(OC)c(OC)c(OC)c3)c2C#N)c(OC)c1	.	-	.	.
COC(=O)c1ccc(CSc2nnc(-c3c[nH]c4ccccc34)n2-c2ccccc2)cc1	22.4µM	-	-	?
CCCCC(=O)/C=C/n1c(=S)oc2ccccc21	?	-100.9	-	-
CC(=O)OCC(=O)Nc1ccc(N=Nc2ccccc2)cc1	-	-	-	-
Cc1ccc(-n2c(=O)c3c(c4cc(C)ccc4n3C)n(CC(=O)c3ccc(Cl)cc3)c2=O)cc1	.	-	.	.

Compound activity as filed in PubChem.
